Experiments:
Test in all cases: DAPPL (digital affinity profiling via proximity ligation, sequencing); 10 mM Tris-HCl pH 7.5, 50 mM NaCl, 1 mM DTT, 4% glycerol, room temperature, 30 min; GST-TFs on glutathione beads, 16-mer random dsDNA library, 0.1% formaldehyde crosslink after washing; high values mean tight binding
FLI1 = target: T1, FLI1 (Homo sapiens, UniProt Q01543 1-452); conditions: protein: recombinant; tags: N-terminal GST; dsDNA, one strand shown
T1 sequence: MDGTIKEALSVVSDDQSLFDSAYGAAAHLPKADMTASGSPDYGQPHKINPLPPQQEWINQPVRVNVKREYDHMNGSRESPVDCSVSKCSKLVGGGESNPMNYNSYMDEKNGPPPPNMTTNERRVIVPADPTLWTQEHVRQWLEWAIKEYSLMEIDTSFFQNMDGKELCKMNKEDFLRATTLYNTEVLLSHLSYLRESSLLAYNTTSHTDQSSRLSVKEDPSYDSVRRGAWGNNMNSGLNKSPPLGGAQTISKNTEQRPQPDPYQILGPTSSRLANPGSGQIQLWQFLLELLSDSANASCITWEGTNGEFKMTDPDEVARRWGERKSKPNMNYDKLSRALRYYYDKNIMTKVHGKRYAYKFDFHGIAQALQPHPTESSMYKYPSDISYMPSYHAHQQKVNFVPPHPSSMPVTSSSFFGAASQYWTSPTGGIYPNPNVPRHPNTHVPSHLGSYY
In short: (§1)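 Pools were built from human transcription factors expressed in yeast as GST fusions, captured on glutathione beads and DNA-barcoded, along with a tag-only sample. Incubation with 200 nmole of a 16-mer random double-stranded DNA library lasted 30 min at room temperature in Tris/NaCl/DTT/glycerol buffer, and was followed by washing, 0.1% formaldehyde crosslinking, proximity ligation, PCR amplification and Illumina NextSeq500 sequencing. Binding signal is the quotient of each hexamer's read frequency for a factor and its frequency for the tag-only sample.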

ELK1 = target: T2, ELK1 (Homo sapiens, UniProt P19419 1-428); conditions: protein: recombinant; tags: N-terminal GST; dsDNA, one strand shown
T2 sequence: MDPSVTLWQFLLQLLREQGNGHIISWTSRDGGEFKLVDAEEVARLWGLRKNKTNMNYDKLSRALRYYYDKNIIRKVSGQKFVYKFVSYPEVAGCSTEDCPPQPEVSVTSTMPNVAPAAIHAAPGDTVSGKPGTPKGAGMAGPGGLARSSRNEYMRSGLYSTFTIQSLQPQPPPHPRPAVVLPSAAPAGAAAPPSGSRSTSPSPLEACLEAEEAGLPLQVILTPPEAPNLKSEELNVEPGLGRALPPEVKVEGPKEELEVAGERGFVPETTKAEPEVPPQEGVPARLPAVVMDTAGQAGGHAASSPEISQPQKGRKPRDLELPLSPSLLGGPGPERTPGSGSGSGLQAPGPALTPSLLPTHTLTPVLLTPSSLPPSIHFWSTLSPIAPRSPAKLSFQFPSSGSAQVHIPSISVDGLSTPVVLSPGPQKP
In short: as §1

GABPA = target: T3, GABPA (Homo sapiens, UniProt Q06546 1-454); conditions: protein: recombinant; tags: N-terminal GST; dsDNA, one strand shown
T3 sequence: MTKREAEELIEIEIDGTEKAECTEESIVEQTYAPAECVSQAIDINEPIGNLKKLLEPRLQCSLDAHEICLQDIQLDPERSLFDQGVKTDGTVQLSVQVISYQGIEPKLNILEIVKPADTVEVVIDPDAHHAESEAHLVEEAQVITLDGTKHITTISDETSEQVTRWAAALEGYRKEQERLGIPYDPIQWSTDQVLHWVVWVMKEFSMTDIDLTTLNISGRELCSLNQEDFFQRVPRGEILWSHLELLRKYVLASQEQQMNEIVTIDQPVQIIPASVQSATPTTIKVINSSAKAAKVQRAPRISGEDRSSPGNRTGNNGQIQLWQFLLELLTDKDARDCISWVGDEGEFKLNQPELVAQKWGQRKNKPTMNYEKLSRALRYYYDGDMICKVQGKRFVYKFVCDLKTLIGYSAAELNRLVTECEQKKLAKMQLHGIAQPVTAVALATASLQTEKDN
In short: as §1

ERG = target: T4, ERG (Homo sapiens, UniProt P11308 1-479); conditions: protein: recombinant; tags: N-terminal GST; dsDNA, one strand shown
T4 sequence: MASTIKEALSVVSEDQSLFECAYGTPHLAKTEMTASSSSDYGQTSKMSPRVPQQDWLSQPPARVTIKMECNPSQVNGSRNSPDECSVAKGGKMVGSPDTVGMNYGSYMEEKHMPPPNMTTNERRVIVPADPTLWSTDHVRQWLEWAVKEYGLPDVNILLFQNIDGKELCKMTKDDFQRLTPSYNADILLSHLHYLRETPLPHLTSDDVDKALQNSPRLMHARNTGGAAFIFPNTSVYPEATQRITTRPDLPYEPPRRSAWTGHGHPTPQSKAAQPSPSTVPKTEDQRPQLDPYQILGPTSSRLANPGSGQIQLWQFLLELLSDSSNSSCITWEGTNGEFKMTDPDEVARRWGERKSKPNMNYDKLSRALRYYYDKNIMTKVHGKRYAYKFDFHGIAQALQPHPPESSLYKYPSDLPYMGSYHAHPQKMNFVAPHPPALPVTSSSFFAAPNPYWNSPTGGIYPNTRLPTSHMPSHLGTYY
In short: as §1

ELF1 = ELF1 (Homo sapiens, UniProt P32519 1-619); conditions: protein: recombinant; tags: N-terminal GST; dsDNA, one strand shown
Chain of ELF1 (P32519 whole entry): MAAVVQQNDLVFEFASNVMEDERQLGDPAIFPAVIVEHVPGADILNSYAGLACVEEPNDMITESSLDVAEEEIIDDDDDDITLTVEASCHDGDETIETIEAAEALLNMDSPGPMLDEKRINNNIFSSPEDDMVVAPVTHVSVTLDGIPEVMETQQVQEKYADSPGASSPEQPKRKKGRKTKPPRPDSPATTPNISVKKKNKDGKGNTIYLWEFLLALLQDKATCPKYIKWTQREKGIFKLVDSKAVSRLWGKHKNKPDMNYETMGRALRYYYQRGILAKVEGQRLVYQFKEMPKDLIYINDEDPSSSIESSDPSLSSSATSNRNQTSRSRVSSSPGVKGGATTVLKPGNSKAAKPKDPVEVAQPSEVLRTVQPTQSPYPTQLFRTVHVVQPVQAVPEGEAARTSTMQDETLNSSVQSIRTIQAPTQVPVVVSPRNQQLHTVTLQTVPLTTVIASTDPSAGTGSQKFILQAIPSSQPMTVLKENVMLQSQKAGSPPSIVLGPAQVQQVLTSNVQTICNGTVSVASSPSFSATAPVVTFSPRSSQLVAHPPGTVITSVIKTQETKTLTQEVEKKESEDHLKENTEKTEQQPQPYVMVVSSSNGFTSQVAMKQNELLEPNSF
In short: as §1

EHF = target: T5, EHF (Homo sapiens, UniProt Q9NZC4 1-300); conditions: protein: recombinant; tags: N-terminal GST; dsDNA, one strand shown
T5 sequence: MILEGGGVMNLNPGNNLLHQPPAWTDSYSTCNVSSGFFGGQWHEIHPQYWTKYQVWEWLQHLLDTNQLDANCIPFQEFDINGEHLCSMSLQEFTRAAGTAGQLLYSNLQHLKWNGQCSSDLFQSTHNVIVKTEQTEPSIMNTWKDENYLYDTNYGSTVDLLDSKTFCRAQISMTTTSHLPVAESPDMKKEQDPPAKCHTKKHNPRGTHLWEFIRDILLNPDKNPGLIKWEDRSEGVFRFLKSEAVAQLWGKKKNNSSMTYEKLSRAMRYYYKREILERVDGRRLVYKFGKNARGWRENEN
In short: as §1

SPI1 = SPI1 (Homo sapiens, UniProt P17947 1-270); conditions: protein: recombinant; tags: N-terminal GST; dsDNA, one strand shown
In short: as §1

SPIB = SPIB (Homo sapiens, UniProt Q01892 1-262); conditions: protein: recombinant; tags: N-terminal GST; dsDNA, one strand shown
Chain of SPIB (Q01892 whole entry): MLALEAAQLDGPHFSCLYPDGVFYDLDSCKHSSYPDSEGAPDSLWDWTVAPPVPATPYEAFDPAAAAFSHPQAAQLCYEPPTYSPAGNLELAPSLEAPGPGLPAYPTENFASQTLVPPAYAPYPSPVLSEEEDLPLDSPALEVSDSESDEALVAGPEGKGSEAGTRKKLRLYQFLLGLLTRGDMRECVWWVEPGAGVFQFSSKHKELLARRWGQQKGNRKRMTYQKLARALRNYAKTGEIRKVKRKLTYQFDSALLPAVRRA
In short: as §1

ELK3 = target: T6, ELK3 (Homo sapiens, UniProt P41970 1-407); conditions: protein: recombinant; tags: N-terminal GST; dsDNA, one strand shown
T6 sequence: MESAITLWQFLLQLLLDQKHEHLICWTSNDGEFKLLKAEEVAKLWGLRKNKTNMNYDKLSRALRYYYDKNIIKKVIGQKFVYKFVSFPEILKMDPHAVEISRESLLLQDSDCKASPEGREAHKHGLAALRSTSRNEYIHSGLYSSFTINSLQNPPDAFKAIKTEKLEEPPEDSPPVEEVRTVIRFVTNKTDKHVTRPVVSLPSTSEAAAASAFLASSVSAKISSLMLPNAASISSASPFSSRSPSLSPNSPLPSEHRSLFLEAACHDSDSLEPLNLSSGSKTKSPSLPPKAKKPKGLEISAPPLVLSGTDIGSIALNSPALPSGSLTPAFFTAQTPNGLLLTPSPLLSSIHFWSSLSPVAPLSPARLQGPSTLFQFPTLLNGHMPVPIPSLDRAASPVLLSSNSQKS
In short: as §1

FEV = target: T7, FEV (Homo sapiens, UniProt Q99581 1-238); conditions: protein: recombinant; tags: N-terminal GST; dsDNA, one strand shown
T7 sequence: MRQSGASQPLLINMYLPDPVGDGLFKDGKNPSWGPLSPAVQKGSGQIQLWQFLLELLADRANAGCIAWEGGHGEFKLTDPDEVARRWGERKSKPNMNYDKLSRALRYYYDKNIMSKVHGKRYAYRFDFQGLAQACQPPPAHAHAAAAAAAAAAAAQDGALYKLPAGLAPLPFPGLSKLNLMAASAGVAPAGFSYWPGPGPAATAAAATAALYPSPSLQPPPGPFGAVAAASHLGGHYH
In short: as §1

ETV5 = ETV5 (Homo sapiens, UniProt P41161 1-510); conditions: protein: recombinant; tags: N-terminal GST; dsDNA, one strand shown
Chain of ETV5 (P41161 whole entry): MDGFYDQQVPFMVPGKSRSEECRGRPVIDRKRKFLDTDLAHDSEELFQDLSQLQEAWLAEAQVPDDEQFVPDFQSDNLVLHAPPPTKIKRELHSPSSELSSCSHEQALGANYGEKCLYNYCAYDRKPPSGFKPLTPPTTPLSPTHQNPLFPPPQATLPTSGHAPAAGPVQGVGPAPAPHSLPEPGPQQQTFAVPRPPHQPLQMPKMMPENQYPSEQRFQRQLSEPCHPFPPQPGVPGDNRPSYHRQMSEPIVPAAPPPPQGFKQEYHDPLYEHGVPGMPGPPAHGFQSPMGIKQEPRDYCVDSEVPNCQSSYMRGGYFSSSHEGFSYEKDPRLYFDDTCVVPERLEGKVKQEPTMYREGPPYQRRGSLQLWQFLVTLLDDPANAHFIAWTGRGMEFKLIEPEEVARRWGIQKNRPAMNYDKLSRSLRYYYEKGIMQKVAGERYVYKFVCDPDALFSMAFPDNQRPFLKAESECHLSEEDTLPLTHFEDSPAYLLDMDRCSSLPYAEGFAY
In short: as §1

HSF1 = HSF1 (Homo sapiens, UniProt Q00613 1-529); conditions: protein: recombinant; tags: N-terminal GST; chain copies: 3; dsDNA, one strand shown
Chain of HSF1 (Q00613 whole entry): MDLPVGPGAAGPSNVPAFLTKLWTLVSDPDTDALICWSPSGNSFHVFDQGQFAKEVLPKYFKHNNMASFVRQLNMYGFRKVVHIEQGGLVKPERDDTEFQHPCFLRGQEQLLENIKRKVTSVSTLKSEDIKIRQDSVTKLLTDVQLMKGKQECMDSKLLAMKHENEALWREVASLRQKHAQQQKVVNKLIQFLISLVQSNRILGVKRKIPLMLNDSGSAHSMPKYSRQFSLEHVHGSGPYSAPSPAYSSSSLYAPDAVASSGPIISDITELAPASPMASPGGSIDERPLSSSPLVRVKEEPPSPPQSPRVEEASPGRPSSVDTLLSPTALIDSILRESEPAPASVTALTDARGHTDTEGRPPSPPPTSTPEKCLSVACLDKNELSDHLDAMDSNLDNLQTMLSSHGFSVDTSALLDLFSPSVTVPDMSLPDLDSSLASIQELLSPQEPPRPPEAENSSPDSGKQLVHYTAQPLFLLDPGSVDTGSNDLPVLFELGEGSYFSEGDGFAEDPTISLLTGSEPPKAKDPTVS
In short: as §1

SPIC = target: T8, SPIC (Homo sapiens, UniProt Q8N5J4 1-248); conditions: protein: recombinant; tags: N-terminal GST; dsDNA, one strand shown
T8 sequence: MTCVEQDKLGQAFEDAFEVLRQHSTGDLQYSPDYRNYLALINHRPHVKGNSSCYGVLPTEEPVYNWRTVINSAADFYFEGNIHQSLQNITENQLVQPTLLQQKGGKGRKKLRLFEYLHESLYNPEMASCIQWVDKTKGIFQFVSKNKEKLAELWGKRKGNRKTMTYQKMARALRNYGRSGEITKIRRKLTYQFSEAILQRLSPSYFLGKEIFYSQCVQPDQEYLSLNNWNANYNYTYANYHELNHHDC
In short: as §1

ELF4 = ELF4 (Homo sapiens, UniProt Q99607 1-663); conditions: protein: recombinant; tags: N-terminal GST; dsDNA, one strand shown
Chain of ELF4 (Q99607 whole entry): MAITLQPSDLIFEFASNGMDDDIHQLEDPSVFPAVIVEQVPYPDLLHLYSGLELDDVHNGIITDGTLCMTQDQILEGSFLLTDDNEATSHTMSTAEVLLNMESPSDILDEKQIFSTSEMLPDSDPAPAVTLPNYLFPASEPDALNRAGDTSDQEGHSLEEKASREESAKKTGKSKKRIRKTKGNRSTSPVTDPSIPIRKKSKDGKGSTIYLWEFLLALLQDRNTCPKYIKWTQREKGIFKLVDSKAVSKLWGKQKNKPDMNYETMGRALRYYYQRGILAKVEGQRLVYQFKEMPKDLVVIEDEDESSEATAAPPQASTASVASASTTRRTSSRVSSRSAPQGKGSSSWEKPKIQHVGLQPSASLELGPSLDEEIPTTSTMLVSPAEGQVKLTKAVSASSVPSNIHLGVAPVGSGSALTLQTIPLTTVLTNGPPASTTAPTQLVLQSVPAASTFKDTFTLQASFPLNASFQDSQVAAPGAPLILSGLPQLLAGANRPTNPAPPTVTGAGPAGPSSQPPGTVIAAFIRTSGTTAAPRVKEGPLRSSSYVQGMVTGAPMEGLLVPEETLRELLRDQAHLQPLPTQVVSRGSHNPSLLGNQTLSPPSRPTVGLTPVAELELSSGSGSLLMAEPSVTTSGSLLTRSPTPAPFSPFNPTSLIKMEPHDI
In short: as §1

ELK4 = target: T9, ELK4 (Homo sapiens, UniProt P28324-2 1-405); conditions: protein: recombinant; tags: N-terminal GST; dsDNA, one strand shown
T9 sequence: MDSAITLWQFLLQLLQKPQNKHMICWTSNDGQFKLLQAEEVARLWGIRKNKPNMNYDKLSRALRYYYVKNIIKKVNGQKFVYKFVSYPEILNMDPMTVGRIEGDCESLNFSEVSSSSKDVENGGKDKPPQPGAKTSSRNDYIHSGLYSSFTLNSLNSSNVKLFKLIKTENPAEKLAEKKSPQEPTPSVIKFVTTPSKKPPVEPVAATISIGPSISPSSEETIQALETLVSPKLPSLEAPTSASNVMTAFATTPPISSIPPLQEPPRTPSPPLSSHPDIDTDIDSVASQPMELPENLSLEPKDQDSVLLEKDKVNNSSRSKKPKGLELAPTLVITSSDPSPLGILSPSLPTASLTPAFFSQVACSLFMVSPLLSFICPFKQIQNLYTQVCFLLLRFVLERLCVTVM
In short: as §1

ETV2 = target: T10, ETV2 (Homo sapiens, UniProt O00321 1-342); conditions: protein: recombinant; tags: N-terminal GST; dsDNA, one strand shown
T10 sequence: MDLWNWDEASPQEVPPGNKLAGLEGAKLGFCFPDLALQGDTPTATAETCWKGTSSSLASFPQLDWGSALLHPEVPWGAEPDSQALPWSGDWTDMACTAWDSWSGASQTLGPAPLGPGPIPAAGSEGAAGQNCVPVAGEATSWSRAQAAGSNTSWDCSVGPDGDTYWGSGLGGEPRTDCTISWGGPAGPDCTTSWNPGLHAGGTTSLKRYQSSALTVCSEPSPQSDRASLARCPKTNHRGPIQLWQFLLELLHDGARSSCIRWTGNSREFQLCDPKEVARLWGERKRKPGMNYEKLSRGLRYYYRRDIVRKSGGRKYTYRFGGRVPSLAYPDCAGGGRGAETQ
In short: as §1

ELF3 = target: T11, ELF3 (Homo sapiens, UniProt P78545 1-371); conditions: protein: recombinant; tags: N-terminal GST; dsDNA, one strand shown
T11 sequence: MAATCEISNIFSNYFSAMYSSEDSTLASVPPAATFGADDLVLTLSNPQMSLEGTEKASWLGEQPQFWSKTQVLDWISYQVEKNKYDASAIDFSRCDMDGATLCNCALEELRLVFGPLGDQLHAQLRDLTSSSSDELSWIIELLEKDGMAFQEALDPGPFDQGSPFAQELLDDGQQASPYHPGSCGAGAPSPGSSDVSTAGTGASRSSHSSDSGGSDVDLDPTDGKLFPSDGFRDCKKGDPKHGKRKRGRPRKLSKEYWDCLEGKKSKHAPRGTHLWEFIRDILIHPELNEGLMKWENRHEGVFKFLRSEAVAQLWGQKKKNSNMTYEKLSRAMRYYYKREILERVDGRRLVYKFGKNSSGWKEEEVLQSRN
In short: as §1

CRX = CRX (Homo sapiens, UniProt O43186 1-299); conditions: protein: recombinant; tags: N-terminal GST; dsDNA, one strand shown
Chain of CRX (O43186 whole entry): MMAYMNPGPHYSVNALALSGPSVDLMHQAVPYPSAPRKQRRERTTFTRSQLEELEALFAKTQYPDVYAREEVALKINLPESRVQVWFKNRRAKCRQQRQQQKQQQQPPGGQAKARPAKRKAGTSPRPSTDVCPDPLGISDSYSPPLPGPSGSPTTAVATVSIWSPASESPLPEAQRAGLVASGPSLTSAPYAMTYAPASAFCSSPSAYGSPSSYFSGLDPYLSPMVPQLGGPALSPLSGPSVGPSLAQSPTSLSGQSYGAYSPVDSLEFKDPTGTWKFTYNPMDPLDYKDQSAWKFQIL
In short: as §1

ETV1 = ETV1 (Homo sapiens, UniProt P50549 1-477); conditions: protein: recombinant; tags: N-terminal GST; dsDNA, one strand shown
Chain of ETV1 (P50549 whole entry): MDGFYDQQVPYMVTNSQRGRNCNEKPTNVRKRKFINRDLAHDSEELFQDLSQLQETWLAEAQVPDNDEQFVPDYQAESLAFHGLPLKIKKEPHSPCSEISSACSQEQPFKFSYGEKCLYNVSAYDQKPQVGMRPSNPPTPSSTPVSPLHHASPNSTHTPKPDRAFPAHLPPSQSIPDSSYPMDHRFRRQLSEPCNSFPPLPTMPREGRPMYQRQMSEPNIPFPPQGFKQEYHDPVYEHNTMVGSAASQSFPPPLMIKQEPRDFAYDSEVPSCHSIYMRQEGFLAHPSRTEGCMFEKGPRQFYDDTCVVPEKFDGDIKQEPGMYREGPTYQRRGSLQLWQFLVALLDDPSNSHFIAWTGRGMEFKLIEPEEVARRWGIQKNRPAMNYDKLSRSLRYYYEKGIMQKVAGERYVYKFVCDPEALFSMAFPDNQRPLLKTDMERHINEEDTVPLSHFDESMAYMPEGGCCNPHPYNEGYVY
In short: as §1

TATATT
binding signal (FLI1): 1.34 fold enrichment (6-mer frequency, TF over GST control) | binding signal (ELK1): 1.33 fold enrichment (6-mer frequency, TF over GST control) | binding signal (GABPA): 1.47 fold enrichment (6-mer frequency, TF over GST control) | binding signal (ERG): 1.41 fold enrichment (6-mer frequency, TF over GST control) | binding signal (ELF1): 1.47 fold enrichment (6-mer frequency, TF over GST control) | binding signal (EHF): 1.43 fold enrichment (6-mer frequency, TF over GST control) | binding signal (SPI1): 1.3 fold enrichment (6-mer frequency, TF over GST control) | binding signal (SPIB): 1.34 fold enrichment (6-mer frequency, TF over GST control) | binding signal (ELK3): 1.3 fold enrichment (6-mer frequency, TF over GST control) | binding signal (FEV): 1.39 fold enrichment (6-mer frequency, TF over GST control) | binding signal (ETV5): 1.43 fold enrichment (6-mer frequency, TF over GST control) | binding signal (HSF1): 1.58 fold enrichment (6-mer frequency, TF over GST control) | binding signal (SPIC): 1.56 fold enrichment (6-mer frequency, TF over GST control) | binding signal (ELF4): 1.32 fold enrichment (6-mer frequency, TF over GST control) | binding signal (ELK4): 1.65 fold enrichment (6-mer frequency, TF over GST control) | binding signal (ETV2): 1.41 fold enrichment (6-mer frequency, TF over GST control) | binding signal (ELF3): 1.58 fold enrichment (6-mer frequency, TF over GST control) | binding signal (CRX): 1.93 fold enrichment (6-mer frequency, TF over GST control) | binding signal (ETV1): 1.44 fold enrichment (6-mer frequency, TF over GST control)
